Structures are written as SMILES. A number with no mark means an inactive call. Calls of active or inactive are those of the source. Calls come from the whole dose curve; as a rule, active = well fitted activation curve with a large enough effect; inconclusive = small, poorly fitted or top-dose-only effect; inactive = no such curve, though single readings can be large or run the other way.

Cytochrome P450 3A4 (Homo sapiens), sequence (P08684 whole entry, looked up): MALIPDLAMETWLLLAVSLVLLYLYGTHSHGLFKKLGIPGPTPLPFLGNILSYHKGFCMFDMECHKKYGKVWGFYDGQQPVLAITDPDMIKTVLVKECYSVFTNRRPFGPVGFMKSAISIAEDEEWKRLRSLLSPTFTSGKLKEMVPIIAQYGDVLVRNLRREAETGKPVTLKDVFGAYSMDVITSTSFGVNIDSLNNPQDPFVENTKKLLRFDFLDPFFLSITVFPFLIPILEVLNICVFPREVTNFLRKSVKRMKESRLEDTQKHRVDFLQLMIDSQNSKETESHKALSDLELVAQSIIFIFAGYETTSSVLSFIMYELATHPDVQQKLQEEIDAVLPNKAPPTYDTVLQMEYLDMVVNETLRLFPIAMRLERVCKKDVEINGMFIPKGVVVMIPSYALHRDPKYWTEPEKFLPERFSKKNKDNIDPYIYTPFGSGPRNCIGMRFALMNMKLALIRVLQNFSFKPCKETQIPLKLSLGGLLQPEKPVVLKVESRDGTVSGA

The assay addresses Cytochrome P450 3A4 (Homo sapiens) (UniProt P08684). Put plainly: qHTS Assay for Activators of Cytochrome P450 3A4 (AID 885). Note: nearly all actives have a fitted effect of over 65% in size. To be noted: recombinant CYP3A4, Luciferin-PPXE luminescence, 60 min; series mostly up to 57.1 µM. In a few lines: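 Human CYP3A4 (20 nM) with Luciferin-PPXE at 25 uM (its KM) in 200 mM KPO4; 10 min compound preincubation, then NADPH regeneration and 60 min reaction at RT. Luciferin read by luminescence; normalized to 57 uM ketoconazole full inhibition.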
As for `C#CCCCO/N=C1/C[C@@H](O)[C@@H](O)[C@@H]2[C@@H]3C(=O)N(C[C@@H]4CCCO4)C(=O)[C@H]3CC[C@@H]12`, the activity change, positive = activation was -39.4% [at 11.4 µM].

In the case of `N#Cc1ccc(C23CC4(C2)[C@H](CN(CC2CCCCC2)[C@@H]4c2ccccc2)C3c2ccc(Cl)nc2)cc1` (stereo partly drawn), the Potency result is “inactive”.

For the molecule `COC(=O)NC(/C(C(=O)OC)=C(\C)NCc1ccccc1)c1ccccc1` (stereo not drawn), the activity change, positive = activation is -30.2% [at 11.4 µM].

These data come from PubChem BioAssay (NCATS).
